High-throughput results as filed in PubChem BioAssay.
FBW7 act = FBW7 E3 ligase activators, primary screen, biochemical, AlphaScreen, human | AlphaScreen FBW7–phospho-cyclin E peptide binding, activator screen | AID 1259310, 2017 | 650,000 compounds, 0.13% hits | normalized activity (activation), % at 26.1 µM | F-box/WD repeat-containing protein 7 (Homo sapiens), Q969H0; in the data active means normalized activity above about 1.9%;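 further: purified mutant Fbw7 with reduced substrate affinity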
GPR151 ag = activators of human GPR151, primary screen, cell-based, PathHunter beta-arrestin, luminescence | 650,000 compounds, 1% hits | G-protein coupled receptor 151 (Homo sapiens), Q8TDV0 | PathHunter beta-arrestin GPR151 cells | AID 1508602, 2020 | activation, % at 11.2 µM; in the data active means activation above about 4.9%;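 further: 0% = median of compound wells and 100% = cells with positive control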
Target sequence (Q8TDV0 whole entry, looked up): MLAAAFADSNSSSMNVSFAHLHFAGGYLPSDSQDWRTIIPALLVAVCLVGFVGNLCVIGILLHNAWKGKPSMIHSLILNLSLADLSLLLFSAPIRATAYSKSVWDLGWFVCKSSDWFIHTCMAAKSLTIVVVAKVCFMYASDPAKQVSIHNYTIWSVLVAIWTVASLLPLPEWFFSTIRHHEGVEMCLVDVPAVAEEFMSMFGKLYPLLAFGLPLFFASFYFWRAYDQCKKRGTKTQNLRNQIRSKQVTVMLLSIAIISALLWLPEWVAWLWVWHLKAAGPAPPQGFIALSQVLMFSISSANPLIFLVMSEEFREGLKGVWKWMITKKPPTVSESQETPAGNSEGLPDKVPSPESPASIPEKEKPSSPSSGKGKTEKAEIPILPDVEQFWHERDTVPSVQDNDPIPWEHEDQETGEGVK
MITF inh = MITF inhibitors, primary screen, biochemical, AlphaScreen, human; Microphthalmia-associated transcription factor (Homo sapiens), O75030; AlphaScreen MITF homodimerization, bead proximity signal; inhibition, % at 2.6 µM; 650,000 compounds, 0.91% hits; AID 1259374, 2018; in the data active means inhibition above about 50%;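 further: 0% = vehicle wells with protein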
TEAD-YAP block = TEAD-YAP interaction inhibition, primary screen, TEAD-YAP interaction inhibitor project, luminescence, HEK-TIYL cells; 640,000 compounds, 1.4% hits; TEAD-Gal4/YAP UAS-luciferase luminescence; inhibition, % at 9.12 µM; AID 1259422, 2018; in the data active means inhibition above about 32%;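 further: 0% = median of test compound wells and 100% = reference inhibitor wells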
MITF confirm = MITF inhibitors, retest of hits, confirmation, biochemical, AlphaScreen, triplicate; shares compounds with MITF inh; AlphaScreen MITF homodimerization, biotin/His-MITF beads; inhibition, % at 2.6 µM; 4,700 compounds, 16% hits;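 active means inhibition above a cutoff derived from the DMSO control wells, cut at about 28% in these data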;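 further: 0% = MITF dimer wells with DMSO only; inhibitors lower the bead chemiluminescence by keeping MITF from dimerizing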
AS interf DR = AlphaScreen optical interference compounds, dose response, counter-screen, biochemical, HTS | shares compounds with MITF inh | AlphaScreen optical interference counterscreen, cell-free | IC50, µM | 480 compounds, 6% hits | AID 1259373, 2018; call rule not given here
AS interf ctr = AlphaScreen optical interference compounds, counter-screen for MITF inhibitor project, biochemical, triplicate; shares compounds with MITF inh; AID 1259376, 2018; inhibition, % at 2.6 µM; 4,700 compounds, 7.6% hits; LysRS AlphaScreen counterscreen, signal interference;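 active means inhibition above a cutoff derived from the DMSO control wells, cut at about 30% in these data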
Numbers without * were called inactive; / = no result shown. The list is not random: actives were taken first. Their share in the collection is about 3.5%.

SMILES | FBW7 act | GPR151 ag | MITF inh | TEAD-YAP block | MITF confirm | AS interf ctr | others
CC(=O)Oc1cc(C(=O)OCC(=O)Nc2ccc(C)cc2)cc(OC(C)=O)c1OC(C)=O | 0 | 1 | 80* | -5 | 56* | 16 | AS interf DR=>7
O=C(/C=C/c1ccco1)ON1C(=O)c2ccccc2C1=O | 0 | 0 | 56* | -3 | 35* | 1 | AS interf DR=>6.5
CCC(Oc1ccccc1)C(=O)N1CCC(C(=O)OC)CC1 (stereo not given) | 0 | 2 | 8 | 8 | / | /
COc1ccc(CNC(=O)CN2C(=O)CCc3ccccc32)cc1 | 0 | -1 | 14 | -2 | / | /
Cc1cc(C)c(CN2CCC(C(=O)O)CC2)c(O)c1 | 0 | -3 | 13 | -11 | / | /
COc1ccc(OC)c(CN2CCN(C(=O)c3ccncc3)CC2)c1 | 0 | -1 | 74* | 0 | -11 | 1
COc1ccc(OC)c(CN2CCN(Cc3cc(OC)c(OC)c(OC)c3)CC2)c1 | 0 | 1 | 68* | -10 | 9 | 15
CCC(C)NC(=O)CSc1nc2cc(OC)c(OC)cc2cc1C#N (stereo not given) | 0 | 1 | 4 | 1 | / | /
CCCN(CCC)S(=O)(=O)c1ccc(OCC)c2ccccc12 | 1 | 0 | 65* | 7 | 1 | 10
COCCCNCCOCCOc1c(C)cc(C)cc1Cl | 0 | -2 | 52* | 5 | 5 | 11
O=[N+]([O-])c1ccc(Nc2ccc(I)cc2)c2nonc12 | 0 | 0 | 7 | 1 | / | /
Cc1c(S(=O)(=O)Nc2cccc(Cl)c2)c(=O)n(C)c(=O)n1C | 0 | 0 | 2 | -2 | / | /
CC1=C(C(=O)OC(C)(C)C)C(c2ccc(Cl)cc2)C(C#N)=C(SCC(=O)Nc2ccc(Cl)cc2)N1 (stereo not given) | 0 | -1 | -10 | 4 | / | /
NC(=O)c1ccc(-c2nc(Nc3ccc(N4CCOCC4)cc3)c3ncn(Cc4ccc(C(F)(F)F)cc4)c3n2)cc1 | 0 | 0 | -6 | 6 | / | /
COc1ccc(CN2CCN(S(=O)(=O)c3ccc(F)cc3)CC2)cc1OC | 1 | -2 | 53* | 5 | -1 | 10
O=C(CN1CCCCC1)NC(c1ccccc1)c1ccccc1 | 0 | -1 | 53* | -6 | 13 | 7
CC(NCC1(N2CCOCC2)CCCCC1)C(=O)N1CCc2ccccc21 (stereo not given) | 0 | -2 | 53* | -3 | -1 | 7
Cc1cc(C)nc(SCc2nnc(SCC(=O)Nc3nccs3)o2)n1 | 0 | 0 | 72* | 4 | 77* | 31*
CCOC(=O)c1cc(N2C(=O)C3C4C=CC(C4)C3C2=O)ccc1Cl (stereo not given) | 0 | 4 | 59* | -7 | 55* | 9 | AS interf DR=>6.5
COc1ccc(N(C)C(=O)CCc2nc(-c3ccc(C)cc3)no2)cc1 | 0 | -1 | 56* | 12 | 10 | -5
CCCN(CCC)CCCNC(=O)c1cnc(N2CCN(c3ncccn3)CC2)c2ccccc12 | 0 | 0 | -6 | -2 | / | /
O=S(=O)(c1ccc2ccccc2c1)N1CCN(C2CCN(Cc3ccccc3)CC2)CC1 | 0 | 1 | 52* | 9 | 4 | 16
O=C(CSc1ccc2nnc(-c3cccnc3)n2n1)NCc1ccccc1Cl | 0 | 0 | 3 | 3 | / | /
O=C(CNC1CCCCC1)Nc1ccc(CN2CCCCC2)cc1 | 0 | 1 | 74* | -7 | 6 | 18
O=C(NC(=O)N1CCCCC1)c1ccc(Cl)cc1 | 0 | -1 | 1 | 9 | / | /
SMILES | FBW7 act | GPR151 ag | MITF inh | TEAD-YAP block | MITF confirm | AS interf ctr | others
O=C(O)COc1ccc(NC(=O)COc2ccc(Cl)cc2)cc1 | 0 | 2 | 3 | 9 | / | /
O=[N+]([O-])c1cccc(CN2CCN(S(=O)(=O)Cc3ccccc3)CC2)c1 | 0 | 4 | 31 | 17 | / | /
COc1ccc(-c2noc(CSc3nnc(C)n3-c3ccccc3)n2)cc1OC | 0 | -1 | -8 | -4 | / | /
O=C1C2CCCN2C(=O)N1c1ccc(Br)cc1 (stereo not given) | 0 | 0 | 51* | -8 | 10 | 16
NC(=O)c1c(NC(=O)COC(=O)Cn2[nH]c(=O)c3ccccc3c2=O)sc2c1CCC2 | 0 | 2 | 7 | -3 | / | /
CC(NC(=O)c1ccco1)c1nnc2n1CCN(Cc1nccs1)CC2 (stereo not given) | 0 | 1 | -7 | 5 | / | /
CCN1CCCC1CNc1ncnc2c1cnn2-c1cccc(Cl)c1 (stereo not given) | 0 | 1 | 6 | 5 | / | /
CN(Cc1ccccc1)C1CCN(Cc2cccnc2)CC1 | 0 | 3 | 72* | -7 | -3 | -1
Cc1cccc(N=c2c([N+](=O)[O-])nn(-c3ccc(Cl)cc3)n2O)c1 | 0 | -1 | 78* | 10 | 9 | 10
COc1ccccc1N1CCN(c2ncc(C(=O)Nc3cc(C)on3)c3ccccc23)CC1 | 0 | -1 | -7 | 7 | / | /
O=C(Nc1ccc(C(O)(C(F)(F)F)C(F)(F)F)cc1)c1ccccc1[N+](=O)[O-] | 1 | -2 | 2 | -4 | / | /
O=[N+]([O-])c1cccc(CN2CCN(S(=O)(=O)c3ccccc3)CC2)c1 | 0 | 0 | 70* | 3 | 15 | 14
COc1ccc(S(=O)(=O)N2CCC(N3CCN(c4ccccc4F)CC3)CC2)cc1 | 0 | 0 | 52* | 9 | 7 | -1
O=C(NCCCCNC(=O)c1cccc(Cl)c1)c1cccc(Cl)c1 | 0 | -1 | 3 | 0 | / | /
CCOC(=O)Nc1nc2ccc(OCC)cc2s1 | 0 | -1 | 8 | 1 | / | /
CC(C)(C)c1ccc(CSc2nc3ccc(NC(=O)c4ccccc4Cl)cc3s2)cc1 | 0 | 1 | 15 | 1 | / | /
CC(=O)c1ccc(N2C(=O)c3ccc(Cl)cc3C2=O)cc1 | 0 | -1 | -2 | -16 | / | /
CCOC(=O)N1CCC(N2C(=O)c3ccccc3C2Nc2ccccc2C(=O)OC)CC1 (stereo not given) | 0 | -1 | 62* | 2 | 3 | 13
CCOC(=O)c1ccc(NC(=O)CN2C(=O)CSCC2=O)cc1 | 0 | 3 | -4 | 11 | / | /
O=C1NC(=Nc2ccccc2)S/C1=C/c1cccc(Oc2ccccc2)c1 | 0 | 2 | -8 | 4 | / | /
COc1ccc2c(=O)c(-c3ccc4c(c3)OCCCO4)coc2c1 | 0 | -1 | 18 | -23 | / | /
COc1ccccc1C(=O)Nc1ccc(C2(C#N)CCCC2)cc1 | 0 | -1 | 65* | -43 | 10 | 6
O=C(Nc1ccc(O)c(C(=O)O)c1)c1ccc(Br)cc1 | 0 | -2 | 5 | 5 | / | /
